Values joined by “and” are separate entries in the source; they are usually repeats but may differ in a detail not shown here. Identical values can stand only once. Records with an inconclusive call do not appear. Active and inactive are the calls of the source. Unless noted, the call rests on the fitted dose curve; in most records, active means well fitted curve in the direction sought with a large enough effect; inconclusive means small, poorly fitted or top-dose-only effect, or another doubt; inactive means no such curve, though single readings can be large; an effect the other way counts as inactive or inconclusive.
Experiments:
[1] = Validation qHTS assay for inhibitors of Activation Induced Cytidine Deaminase (AID): UDG Counterscreen signal (AID 1347427)
Procedure, shortened: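 Fluorescence at 560 nm excitation, 665 nm emission reports UDG signal after 250 mM NaOH (2x) addition and 30 min. Enzymes (AID 1 uM, UDG 2 U/mL, at 4/3x) preincubated 10 min with compound, then 4 h with 4x 250 nM DJC20/DJC23 substrate at room temperature.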

[2] = target: Single-stranded DNA cytosine deaminase (Homo sapiens) (UniProt Q9GZX7); test: Validation qHTS assay for inhibitors of Activation Induced Cytidine Deaminase (AID): AID signal (AID 1347429)
Sequence of Single-stranded DNA cytosine deaminase (Homo sapiens) (Q9GZX7 whole entry, looked up): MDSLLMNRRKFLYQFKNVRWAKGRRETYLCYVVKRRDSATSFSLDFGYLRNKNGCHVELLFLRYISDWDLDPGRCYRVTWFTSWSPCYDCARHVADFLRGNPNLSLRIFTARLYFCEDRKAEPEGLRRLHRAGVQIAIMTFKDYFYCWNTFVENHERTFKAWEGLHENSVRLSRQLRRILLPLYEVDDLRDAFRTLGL
Procedure, shortened: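 AID+UDG coupled FRET deamination; cpds up to 114 uM final; DJC20/DJC23 substrate, 4 hr RT; NaOH stop, 30 min RT; read Ex 540/Em 590.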

[3] = Primary qHTS for inhibitors of La Crosse Virus (LACV) - induced cell death in SH-SY5Y cells (AID 1508616);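 further: top concentration of the series differs between compounds; higher means more rescue of cells from virus-induced death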
Procedure, shortened: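 Cytopathicity rescue screen: compounds pinned onto SH-SY5Y cells, which are then infected with LACV (MOI 0.01) and held 6 days at 37C. Percent activity is scaled between infected DMSO control and uninfected DMSO control.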

[4] = target: Calcium and integrin-binding protein 1 (Homo sapiens) (UniProt Q99828); test: Primary qHTS for Identification of Calcium Integrin Binding Protein 1 (CIB1) Competitor (AID 1508620);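 further: GST tagged CIB1 binding a fluorescein labelled alphaIIb integrin peptide tracer; top concentration of the series differs between compounds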
Sequence of Calcium and integrin-binding protein 1 (Homo sapiens) (Q99828 whole entry, looked up): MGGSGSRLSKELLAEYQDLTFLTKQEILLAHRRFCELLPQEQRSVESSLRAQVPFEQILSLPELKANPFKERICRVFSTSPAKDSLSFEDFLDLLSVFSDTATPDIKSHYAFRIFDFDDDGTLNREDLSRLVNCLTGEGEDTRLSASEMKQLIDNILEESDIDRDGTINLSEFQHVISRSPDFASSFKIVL
Procedure, shortened: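 Fluorescence polarization competition: GST-tagged CIB1 (1 uM final) preincubated with compound 15 min at room temperature, then FITC-labelled alphaIIb peptide (100 nM final) added. After 15 min at room temperature, polarization read at Ex 480/Em 540.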

[5] = Counterscreen qHTS for small molecule stabilizers of the endoplasmic reticulum resident proteome: GLuc-NoTag assay (AID 1508627); further: potency means the concentration at half of the fitted maximal effect
Procedure, shortened: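 Counterscreen line: SH-SY5Y-GLuc-NoTag. Seed, 5 h; compound, 19 h; thapsigargin 100 nM, 4 h; 37C/5% CO2. Readout: secreted GLuc luminescence, coelenterazine 0.07x final, no lysis.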

[6] = Confirmatory qHTS for small molecule stabilizers of the endoplasmic reticulum resident proteome: Secreted ER Calcium Modulated Protein (SERCaMP) assay (AID 1508628); further: nearly all actives have a fitted effect of over 40% in size; further: potency means the concentration at half of the fitted maximal effect
Procedure, shortened: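 GLuc-SERCaMP-expressing SH-SY5Y cells, pretreated 16 h with compound, are challenged with thapsigargin to empty ER calcium stores; after 4 h, coelenterazine is added directly to the medium and luminescence is imaged.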

[7] = Primary qHTS for small molecule stabilizers of the endoplasmic reticulum resident proteome: Secreted ER Calcium Modulated Protein (SERCaMP) assay (AID 1508630)
Procedure, shortened: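 The SH-SY5Y reporter protocol was run at 3 concentrations up to 38.3 uM (primary) or 11 concentrations (follow-up): 16 h compound, 100 nM thapsigargin for 4 h, then extracellular luciferase luminescence.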

[8] = target: Cytochrome P450 2C9 (Homo sapiens) (UniProt P11712); test: Cytochrome P450 family 2 subfamily C member 9 (CYP2C9) small molecule antagonists: luciferase biochemical (cell-free) qHTS assay (AID 1645842; active means well fitted curve in the direction sought with a large enough effect in the repeat runs; an effect the other way counts as inactive or inconclusive; further: nearly all actives have a fitted effect of over 55% in size; further: potency means the concentration at half of the fitted maximal effect)
Sequence of Cytochrome P450 2C9 (Homo sapiens) (P11712 whole entry, looked up): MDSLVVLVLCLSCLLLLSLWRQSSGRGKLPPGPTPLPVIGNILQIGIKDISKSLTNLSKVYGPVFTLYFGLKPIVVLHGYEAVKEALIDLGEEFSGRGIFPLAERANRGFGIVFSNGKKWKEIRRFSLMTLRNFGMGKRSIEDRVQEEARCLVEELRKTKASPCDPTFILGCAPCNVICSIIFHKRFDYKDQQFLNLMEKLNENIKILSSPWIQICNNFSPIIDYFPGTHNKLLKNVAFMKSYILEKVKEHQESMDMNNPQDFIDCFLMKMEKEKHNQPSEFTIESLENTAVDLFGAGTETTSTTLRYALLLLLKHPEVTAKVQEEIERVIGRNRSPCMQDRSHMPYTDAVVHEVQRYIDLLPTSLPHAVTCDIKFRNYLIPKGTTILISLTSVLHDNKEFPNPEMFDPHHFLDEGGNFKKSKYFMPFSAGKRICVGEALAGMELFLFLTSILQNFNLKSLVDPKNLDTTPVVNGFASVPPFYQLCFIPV
Procedure, shortened: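 P450-Glo CYP2C9 system: proluciferin substrate with enzyme in mix containing 0.4% BSA, 10 min at room temperature, then NADPH regeneration solution added and incubated 1 h at 37C. Detection reagent stopped reaction; luminescence read after 20 min as RLU.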

Papain (Carica papaya) = Papain (Carica papaya) (UniProt P00784); test: Primary qHTS assay for inhibitors of the protease papain (AID 1645873);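 further: papain turnover of Z-FR-AMC read as the AMC fluorescence gain over 10 min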; further: potency means the concentration at half of the fitted maximal effect
Sequence of Papain (Carica papaya) (P00784 whole entry, looked up, the tested form may be a part): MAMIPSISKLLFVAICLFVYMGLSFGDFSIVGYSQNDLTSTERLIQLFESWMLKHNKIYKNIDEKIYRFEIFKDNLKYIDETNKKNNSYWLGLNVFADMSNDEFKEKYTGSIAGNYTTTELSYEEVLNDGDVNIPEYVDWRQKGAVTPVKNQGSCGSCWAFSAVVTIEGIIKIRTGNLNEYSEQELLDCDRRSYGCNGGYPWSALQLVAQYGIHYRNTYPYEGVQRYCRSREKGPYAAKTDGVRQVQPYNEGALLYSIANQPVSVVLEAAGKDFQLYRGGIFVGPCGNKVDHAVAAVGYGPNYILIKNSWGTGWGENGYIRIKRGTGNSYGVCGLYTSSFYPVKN

[9] = Primary qHTS for inhibitors of nuclear receptor binding SET domain protein 2 (NSD2) in an isogenic RCH-ACV NSD2 p.E1099K mutant (9B) (AID 1645876); further: nearly all actives have a fitted effect of over 70% in size; further: potency means the concentration at half of the fitted maximal effect
[10] = Primary qHTS for inhibitors of nuclear receptor binding SET domain protein 2 (NSD2) in an RCH-ACV wild type WT cells (2C) (AID 1645877); further: nearly all actives have a fitted effect of over 70% in size; further: potency means the concentration at half of the fitted maximal effect
[11] = target: Calcium and integrin-binding protein 1 (Homo sapiens) (UniProt Q99828); test: Validation qHTS for Identification of Calcium Integrin Binding protein 1 (CIB1) Competitor (AID 1508618)
Procedure, shortened: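 In this qHTS validation, the LOPAC set (up to 114 uM) was tested for blocking CIB1 binding to a fluorescein-tagged alphaIIb peptide, with FP detection at 480/540 nm.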

[12] = A High-Content qHTS Against Drug Library for the Identification of Small Molecules that Inhibit DYT1 Early Onset Primary Dystonia-Associated Cell Pathology (AID 1645839; calls by dose curve; further: series mostly up to about 46 µM)
Procedure, shortened: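 Cells were seeded and left for 24 h, then dosed with compound alongside tetracycline induction of mutant EGFP-TorsinA. They were incubated for 48 h, fixed in 4% paraformaldehyde, permeabilized and imaged for mislocalization (%pathology) and cell count.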

[13] = target: Cytochrome P450 2D6 (Homo sapiens) (UniProt P10635); test: Cytochrome P450 family 2 subfamily D member 6 (CYP2D6) small molecule antagonists: luciferase biochemical (cell-free) qHTS assay (AID 1645840; active means well fitted curve in the direction sought with a large enough effect in the repeat runs; an effect the other way counts as inactive or inconclusive; further: nearly all actives have a fitted effect of over 55% in size; further: potency means the concentration at half of the fitted maximal effect)
Sequence of Cytochrome P450 2D6 (Homo sapiens) (P10635 whole entry, looked up): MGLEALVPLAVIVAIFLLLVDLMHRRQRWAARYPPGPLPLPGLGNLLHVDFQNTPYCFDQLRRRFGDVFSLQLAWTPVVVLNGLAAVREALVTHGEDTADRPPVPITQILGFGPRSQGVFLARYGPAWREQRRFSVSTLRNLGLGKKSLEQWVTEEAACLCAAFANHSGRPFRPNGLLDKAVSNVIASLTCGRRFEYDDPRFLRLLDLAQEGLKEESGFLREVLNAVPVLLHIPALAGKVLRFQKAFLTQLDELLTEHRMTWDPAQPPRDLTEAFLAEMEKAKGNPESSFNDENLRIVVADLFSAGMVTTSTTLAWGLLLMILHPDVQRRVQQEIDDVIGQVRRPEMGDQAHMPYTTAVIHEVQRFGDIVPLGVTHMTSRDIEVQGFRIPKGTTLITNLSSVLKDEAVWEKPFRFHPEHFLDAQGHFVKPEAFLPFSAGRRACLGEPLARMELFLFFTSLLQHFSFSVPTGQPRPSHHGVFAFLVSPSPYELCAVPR
Procedure, shortened: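 P450-Glo CYP2D6 system: proluciferin substrate converted by enzyme to luciferin, read by luminescence proportional to activity. Enzyme-substrate mix with compound 10 min at room temperature, then NADPH regeneration 1 h before detection reagent.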

[14] = target: N-terminal Xaa-Pro-Lys N-methyltransferase 1 (Homo sapiens) (UniProt Q9BV86); test: Confirmatory qHTS for Inhibitors of N-terminal methyltransferase 1 (NTMT1): MTaseGlo Assay (AID 1645874);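 further: luminescence from SAH made as NTMT1 methylates SPKRIA peptide using SAM; series mostly up to about 100 µM; nearly all actives have a fitted effect of over 65% in size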
Sequence of N-terminal Xaa-Pro-Lys N-methyltransferase 1 (Homo sapiens) (Q9BV86 whole entry, looked up): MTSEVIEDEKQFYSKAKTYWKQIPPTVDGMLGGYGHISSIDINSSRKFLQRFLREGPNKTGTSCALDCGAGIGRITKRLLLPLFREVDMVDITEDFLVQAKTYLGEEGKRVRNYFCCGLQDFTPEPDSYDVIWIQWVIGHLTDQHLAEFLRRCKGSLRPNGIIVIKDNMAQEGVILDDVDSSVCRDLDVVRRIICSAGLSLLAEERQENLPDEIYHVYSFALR
Procedure, shortened: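 Room-temperature NTMT1 reaction, 30 min, with 100 uM SAM and 1 uM SPKRIA substrate; enzyme 125 nM. Read-out: MTase-Glo luminescence, normalized to no-enzyme and DMSO controls.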

[15] = target: Rap guanine nucleotide exchange factor 3 (Homo sapiens) (UniProt O95398); test: Confirmatory qHTS for agonist of cAMP-regulated guanine nucleotide exchange factor 3 (EPAC1) (AID 1645881);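 further: EPAC1 catalysed release of BODIPY-GDP from Rap1B seen as fluorescence loss; nearly all actives have a fitted effect of over 75% in size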
Sequence of Rap guanine nucleotide exchange factor 3 (Homo sapiens) (O95398 whole entry, looked up): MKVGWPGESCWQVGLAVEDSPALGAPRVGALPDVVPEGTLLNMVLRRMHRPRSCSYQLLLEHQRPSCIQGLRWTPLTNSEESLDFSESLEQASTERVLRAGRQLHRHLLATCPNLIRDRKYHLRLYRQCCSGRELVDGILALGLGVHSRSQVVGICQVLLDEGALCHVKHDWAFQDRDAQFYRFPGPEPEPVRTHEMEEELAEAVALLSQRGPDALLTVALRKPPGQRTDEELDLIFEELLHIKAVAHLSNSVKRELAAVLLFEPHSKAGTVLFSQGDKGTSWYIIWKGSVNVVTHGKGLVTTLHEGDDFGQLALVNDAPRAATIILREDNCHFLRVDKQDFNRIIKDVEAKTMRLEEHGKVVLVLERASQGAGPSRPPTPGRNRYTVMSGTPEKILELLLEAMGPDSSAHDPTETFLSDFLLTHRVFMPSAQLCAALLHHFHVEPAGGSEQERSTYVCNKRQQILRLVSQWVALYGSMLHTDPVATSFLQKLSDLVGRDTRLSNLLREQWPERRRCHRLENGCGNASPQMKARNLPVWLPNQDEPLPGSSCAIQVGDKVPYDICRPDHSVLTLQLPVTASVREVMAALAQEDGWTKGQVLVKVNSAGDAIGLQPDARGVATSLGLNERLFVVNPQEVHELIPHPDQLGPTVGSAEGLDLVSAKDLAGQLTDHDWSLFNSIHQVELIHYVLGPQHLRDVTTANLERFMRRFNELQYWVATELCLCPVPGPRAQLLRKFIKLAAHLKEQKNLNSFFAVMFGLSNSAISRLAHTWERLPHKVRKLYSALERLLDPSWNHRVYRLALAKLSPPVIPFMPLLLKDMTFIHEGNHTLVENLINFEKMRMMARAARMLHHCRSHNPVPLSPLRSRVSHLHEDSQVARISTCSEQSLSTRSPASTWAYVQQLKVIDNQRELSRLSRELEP

[16] = target: Rap guanine nucleotide exchange factor 4 (Homo sapiens) (UniProt Q8WZA2); test: Confirmatory qHTS for agonist of cAMP-regulated guanine nucleotide exchange factor 4 (EPAC2) (AID 1645884);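 further: nucleotide exchange releases bodipy-GDP from Rap1 and this lowers its fluorescence; nearly all actives have a fitted effect of over 65% in size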
Sequence of Rap guanine nucleotide exchange factor 4 (Homo sapiens) (Q8WZA2 whole entry, looked up): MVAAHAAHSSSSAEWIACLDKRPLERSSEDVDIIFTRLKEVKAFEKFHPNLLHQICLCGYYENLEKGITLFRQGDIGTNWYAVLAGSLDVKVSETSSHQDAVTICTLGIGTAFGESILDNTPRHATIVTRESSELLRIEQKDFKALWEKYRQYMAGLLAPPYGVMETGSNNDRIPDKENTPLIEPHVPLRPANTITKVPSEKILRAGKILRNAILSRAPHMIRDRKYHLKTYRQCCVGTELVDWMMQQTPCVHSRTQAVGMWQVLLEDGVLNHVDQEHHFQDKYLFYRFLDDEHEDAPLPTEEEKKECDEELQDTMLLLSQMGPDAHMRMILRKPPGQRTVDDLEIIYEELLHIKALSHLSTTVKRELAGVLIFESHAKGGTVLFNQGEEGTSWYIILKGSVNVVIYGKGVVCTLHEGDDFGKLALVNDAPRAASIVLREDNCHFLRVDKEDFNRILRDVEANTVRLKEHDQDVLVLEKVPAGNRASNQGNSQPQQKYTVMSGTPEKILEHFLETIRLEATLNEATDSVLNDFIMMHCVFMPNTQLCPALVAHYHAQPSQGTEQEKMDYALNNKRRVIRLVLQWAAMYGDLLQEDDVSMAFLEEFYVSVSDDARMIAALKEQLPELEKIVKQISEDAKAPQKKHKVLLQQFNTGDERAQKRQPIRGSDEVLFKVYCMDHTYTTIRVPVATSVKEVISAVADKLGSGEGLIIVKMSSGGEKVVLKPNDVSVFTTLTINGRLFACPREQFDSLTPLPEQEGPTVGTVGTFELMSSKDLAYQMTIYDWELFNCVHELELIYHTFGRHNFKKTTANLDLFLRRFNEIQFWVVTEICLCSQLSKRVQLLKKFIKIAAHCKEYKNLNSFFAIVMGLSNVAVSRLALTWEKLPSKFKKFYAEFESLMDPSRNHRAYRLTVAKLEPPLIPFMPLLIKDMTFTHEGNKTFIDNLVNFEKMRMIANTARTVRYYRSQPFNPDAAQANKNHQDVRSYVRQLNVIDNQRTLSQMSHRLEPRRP

[17] = target: Rap guanine nucleotide exchange factor 3 (Homo sapiens) (UniProt O95398); test: Confirmatory qHTS for antagonist of cAMP-regulated guanine nucleotide exchange factor 3 (EPAC1) (AID 1645880); further: nearly all actives have a fitted effect of over 55% in size
Procedure, shortened: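 Released BODIPY-GDP fluoresces less than Rap1-bound BODIPY-GDP; the signal is followed at 480/540 nm at 5-min intervals over 30 min, after 5 min at room temperature. Reactions contain 100 nM EPAC1, 250 nM RAP1B-BODIPY-GDP and 50 uM GDP; results are normalized to ATA and DMSO.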

Measured: Potency

O=C(Nc1ccc([N+](=O)[O-])cc1Cl)c1cc(Cl)ccc1O
inactive: [1] | [2] | [3] | [4] | [6] | [7] | Papain (Carica papaya)
active: [5] 3.98 µM | [8] 4.77 µM | [9] 11.8 µM | [10] 11.8 µM

O=C1Cc2cc(CCN3CCN(c4nsc5ccccc45)CC3)c(Cl)cc2N1
inactive: [1] | [2] | [3] | [11] | [4] | [7]
active: Papain (Carica papaya) 3.55 µM | [9] 15 µM | [10] 20.5 µM

O=c1[nH]cc(F)c(=O)[nH]1
active: [9] 13.2 µM | [10] 23.7 µM and 14.8 µM
not listed: [5] | [6] | [14] | [15] | [16] | [17]
inactive: all other assays above

CN(C)CCC=C1c2ccccc2C=Cc2ccccc21
inactive: [1] | [2] | [3] | [11] | [4] | [5] | [8] | Papain (Carica papaya) | [14]
active: [9] 20.9 µM | [10] 23.5 µM

OCCN1CCN(CCCN2c3ccccc3Sc3ccc(C(F)(F)F)cc32)CC1
inactive: [1] | [2] | [3] | [4] | [7] | Papain (Carica papaya) | [15] | [16]
active: [9] 18.8 µM | [10] 18.8 µM

CN1CCC(=C2c3ccccc3CC(=O)c3sccc32)CC1
active: [6] 20 µM and 25.1 µM
not listed: [10] | [13] | [14] | [15] | [16] | [17]
inactive: all other assays above

Clc1ccccc1C(c1ccccc1)(c1ccccc1)n1ccnc1
active: [8] 0.977 µM | [9] 10.5 µM | [10] 9.34 µM
inactive: [1] | [2] | [3] | [4] | Papain (Carica papaya) | [17] | [15] | [16]

CCOC(=O)C(C)(C)Oc1ccc(Cl)cc1
inactive: [1] | [2] | [3] | [11] | [4] | [7] | [12] | Papain (Carica papaya) | [9] | [10]

N[C@@H](Cc1c[nH]c2ccc(O)cc12)C(=O)O
inactive: [1] | [2] | [3] | [11] | [4] | [12] | Papain (Carica papaya) | [9] | [10]
active: [8] 15.5 µM

CC(COc1ccccc1)N(CCCl)Cc1ccccc1 (stereo not drawn)
active: [13] 0.723 µM | [8] 12.1 µM
inactive: [1] | [2] | [3] | [4] | [12] | [9] | [10]

COc1ccc(C2CNC(=O)C2)cc1OC1CCCC1 (stereo not drawn)
not listed: [5] | [6] | [7] | [14] | [15] | [16] | [17]
inactive: all other assays above

NCCS(=O)(=O)O
not listed: [5] | [6] | [7] | [8] | [13] | [14]
inactive: all other assays above

NC(=O)NO
inactive: [1] | [2] | [3] | [11] | [4] | [12] | Papain (Carica papaya) | [9] | [10]

CC(C)NCC(O)c1ccc(O)c(O)c1 (stereo not drawn)
inactive: [1] | [2] | [3] | [11] | [4] | [6] | [8] | Papain (Carica papaya) | [9]

CN1CCN(C2=Nc3cc(Cl)ccc3Nc3ccccc32)CC1
inactive: [1] | [2] | [3] | [11] | [4] | Papain (Carica papaya)

CCCCc1oc2ccccc2c1C(=O)c1cc(I)c(OCCN(CC)CC)c(I)c1
inactive: [2] | [3] | [11] | [4] | [5] | [6] | Papain (Carica papaya)

Cc1cnc(C(=O)NCCc2ccc(S(=O)(=O)NC(=O)NC3CCCCC3)cc2)cn1
inactive: [1] | [2] | [3] | [12] | Papain (Carica papaya)

COc1nc(C)nc(Cl)c1NC1=NCCN1
inactive: [2] | [3] | [11] | [4] | [12] | [8] | Papain (Carica papaya) | [9] | [10]

CC(C)NCC(O)COc1ccc(CCOCC2CC2)cc1 (stereo not drawn)
inactive: [2] | [3] | [11] | [4] | [7] | [12] | [8] | Papain (Carica papaya) | [9] | [10]
